Bioassay records (PubChem)
Tg IFNy HTS: T. gondii growth inhibition with IFN-gamma, primary screen, cell-based; Toxoplasma gondii growth in IFN-gamma-treated host cells; stronger effect = lower value; activity change, negative = inhibition, % (test concentration not listed); 69,000 tested, 3.8% active; AID 1259416, 2018; in the data active = activity change below about -70%, passing the limit was not always enough;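 also: host cells are HeLa cells infected with Toxoplasma gondii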
* marks the source's active call; other numbers are inactive results; i = inactive. This is one part of a sample in which hits are shown more often than they occur.

SMILES | Tg IFNy HTS
COc1ccc(S(=O)(=O)N(C)C[C@@H]2Oc3c(NC(=O)c4nc5ccccc5s4)cccc3C(=O)N([C@H](C)CO)C[C@H]2C)cc1 | -3.9
Cc1cccc(NC(=O)C(=O)NCCc2csc(-c3ccc(Cl)cc3)n2)c1 | -26.6
COCCN1CCc2nc(-c3cnn(C)c3)nc(NC3CC3)c2C1 | 78.2
O=C(Nc1ccc(F)c(F)c1)c1c(O)c2cccnc2n(-c2ccc(F)cc2)c1=O | -39.7
CC(C)Cn1c(CCCN2C(=O)c3ccccc3C2=O)nc2ccccc2c1=O | 21.2
CNc1cc(-c2cccc(C(C)O)n2)c2cc[nH]c2n1 (centres undefined) | 50.4
Cc1nc(-c2ccccc2)nc2c1CCN(c1ncc(F)cn1)CC2 | -12.7
Brc1ccc(Sc2nc3ccccc3[nH]2)cc1 | -2.3
Cc1ccc2c(c1)c(CNC1CCC3(CCNCC3)CC1)nn2C | -16.6
CN1CCN(CCn2cnc(-c3ccccc3)c2-c2cnc[nH]2)CC1 | -2.4
COc1ccccc1C1(O)CCCN(CC(O)c2ccc(C)cc2)C1 (centres undefined) | -41.6
COc1cccc(CNc2nc(-c3nnc(-c4cccc(C)c4)o3)nc3ccccc23)c1 | -92.0*
CCc1nnc(NC(=S)NC(=O)c2ccc(-c3ccccc3)cc2)s1 | 245.1
COc1ccc(C(N)=O)cc1-c1ccc(S(C)(=O)=O)cc1 | 4.6
Cc1ccccc1CNC(=O)Cn1ncc2c(N3CCC(C)CC3)ncnc21 | 7.4
NC(N)=NC(=O)c1cnccn1 | 11.7
Cc1cccc(S(=O)(=O)N2CCCc3c(c(=O)n(C)n3C)C2)c1 | 1.3
CCOc1ccc(CCNC(=O)c2nc(N3CCC(C)CC3)c3ccccc3n2)cc1OCC | -98.3*
COc1cccc(-c2nc3c(s2)CN(S(=O)(=O)c2cc(C)c(C)cc2C)CC3)c1 | -51.0
O=C(Cn1ncc2c(N3CCN(c4ccccc4)CC3)ncnc21)Nc1ccc(F)cc1 | -60.5
Cn1nc(C2CCCN(C(=O)CCc3cccnc3)C2)n(-c2ccccc2)c1=O (centres undefined) | 3.4
Cc1ccc(CNC(=O)Cn2ncc3c(N4CCN(c5ccccn5)CC4)ncnc32)cc1C | 134.1
CC(C)N1CC[C@H]2OC[C@H](C(=O)NCCc3cccs3)C[C@H]2C1 | -2.7
Cc1cnc(-n2cnnc2)c(/C=C/c2ccccc2)c1 | -0.1
Cc1cc(F)ccc1NC(=O)Cn1ncc2c(N3CCN(c4ccccc4)CC3)ncnc21 | 13.0
SMILES | Tg IFNy HTS
CCn1ccc2cc(S(=O)(=O)N3CCCC(C(=O)NCCCN4CCCC4=O)C3)ccc21 (centres undefined) | 9.7
CCc1cccc(NC(=O)Cn2ncc3c(N4CCN(c5ccccn5)CC4)ncnc32)c1 | -62.2
O=C(Cn1ncc2c(N3CCCC3)ncnc21)NCc1ccncc1 | -35.2
CC1Cc2cc(CN(C)C(=O)CCS(=O)(=O)c3cccc4cccnc34)ccc2O1 (centres undefined) | -26.1
O=C(c1ccc2c(c1)OCO2)N1CCc2c([nH]c3ccccc23)C1c1ccccc1 (centres undefined) | -97.9*
CCc1c(C)nc2cc(-c3cc(C)on3)nn2c1N1CCN(Cc2ccccn2)CC1 | -85.2*
O=c1ccc2cc(S(=O)(=O)N3CCC4(CC3)OCCO4)ccc2[nH]1 | 40.9
CCCN(CCC)S(=O)(=O)c1ccc(C(=O)Nc2ccc(F)cc2)cc1 | -87.8*
CC(C)Cc1ccc(S(=O)(=O)N2CCC3(CC2)Nc2ccccc2-n2cccc23)cc1 | 3.1
C=CCN(CC=C)C(=O)Nc1ccc2nsnc2c1 | -81.1*
CN1C(=O)C2(NCCc3c2[nH]c2ccccc32)c2cc(Br)ccc21 (centres undefined) | i
Cc1ccc(C2(O)CCN(C(=O)c3ccccc3NC(=O)C(C)C)CC2)nc1 | 9.3
O=S(=O)(c1ccc(F)cc1)N1CCc2nc(-c3ccccc3)sc2C1 | 45.4
C[C@H]1CN([C@@H](C)CO)C(=O)CCCn2nncc2CO[C@@H]1CN(C)C(=O)c1ccc(N2CCN(C)CC2)cc1 | 177.4
O=C(COc1ccc(F)cc1)N1CCC2(CC1)Nc1ccc(Cl)cc1-n1cccc12 | -114.6*
Cc1ccc(Cl)cc1NC(=O)Cn1ncc2c(N3CCCC3)ncnc21 | -12.6
Cn1c(=O)n(C)c2cc(Br)c(N)cc21 | 441.5
COc1ccc(-c2nc3c(s2)CN(C(=O)Nc2ccc(C)c(C)c2)CC3)cc1OC | -82.8*
COc1ccc2c(c1OC)C(=O)OC2[C@H]1c2c(cc3c(c2OC)OCO3)CCN1C (some centres undefined) | 23.7
COc1ccc(CNC(=O)Cn2ncc3c(N4CCCCC4)ncnc32)cc1 | -101.9*
COc1ccc2c3c(n(C)c2c1)[C@H](CO)N(C(=O)Nc1ccc(F)cc1)CC31CCN(S(=O)(=O)c2cccc(C)c2)CC1 | -74.1*
Cc1oc(-c2ccc(NC(=O)c3ccccc3C(F)(F)F)cc2)nc1Cn1cccn1 | -46.0
CC(C)c1cc(C(=O)N2CCCC(CO)(CCc3ccccc3)C2)n[nH]1 (centres undefined) | -6.7
Cc1ccc(S(=O)(=O)N2C[C@H]3C[C@H](NC(=O)C4CCCCC4)[C@H]3C2)cc1 | -19.6
CC(C)c1cc(-c2n[nH]c(=O)n2-c2ccc3c(ccn3C)c2)c(O)cc1O | -79.5*
SMILES | Tg IFNy HTS
C=CCOc1c(Cl)cc(C(=O)NCc2cnc(C)cn2)cc1Cl | 8.4
COc1ccc(-c2nc(N3CCN(c4cccc(C(F)(F)F)c4)CC3)c3ccccc3n2)cc1 | 5.9
COc1ccc(-c2cc(C(=O)Nc3ccc(C)cc3-c3cc(C)[nH]n3)no2)cc1 | -78.1*
CCCCOc1ccc2c(=O)c(-c3cc(C(=O)OC)oc3C)c(C(F)(F)F)oc2c1C | -108.0*
O=C(c1[nH]ncc1Cl)N1CCCC(c2n[nH]c(=O)n2-c2ccccc2)C1 (centres undefined) | 3.2
CCc1ccc(C(=O)Nc2ccc(-c3nc(Cn4cccn4)c(C)o3)cc2)cc1 | -10.7
COc1cc2c(cc1OC)CN(Cc1c(C(C)C)[nH]c3ncccc13)CC2 | -38.0
Cc1ccc2[nH]c3c(c2c1)CCc1nonc1-3 | -98.7*
COC(=O)c1cc2c(cc1NC(=O)c1nc(-c3ccc(C)cc3)n3c1CCCCC3)OCO2 | 283.9
CCN(CC)c1ncc2c(NCc3ccccc3)nc(SCc3ccccc3)nc2n1 | -109.9*
O=C(c1ccc2c(c1)OCO2)N1CCCCC1 | -3.9
COc1cccc(-c2cn[nH]c2C2CCN(C3CCOCC3)CC2)c1 | 1.2
O=C(c1cccnc1)N1CCC2(CC1)C(=O)NCC2c1ccccc1 (centres undefined) | -21.9
CCc1ccc(CNCCNC(=O)c2nonc2N)cc1 | -50.3
CCC(CC)n1nc(C)cc1NC(=O)Cn1nc(C(F)F)cc1C | -46.7
O=C(O)c1cc(-c2ccc3c(c2)OCO3)nc2ccc(Br)cc12 | 8.4
Cc1ccsc1C(=O)N1CCc2nc(NC(C)C)nc(N(C)C)c2C1 | -17.7
CCc1ccccc1NC(=O)CSc1nnc(-c2nonc2N)n1CC | 7.3
CCOC(=O)c1cc(C)nc2c1c(=O)n(Cc1nc(-c3ccc(OC(C)C)cc3)oc1C)c(=O)n2C | -81.2*
C=CCN(C(=O)CCn1c(C)cc(C)nc1=O)C1CCCC1 | -1.7
Cc1ccc2c(C)c(C(=O)N3CCCC4(CC3)CNC(=O)O4)oc2c1 (centres undefined) | 0.0
O=C(Cn1ncc2c(N3CCCC3)ncnc21)NCc1ccc(Br)cc1 | 61.2
CCNC(=O)C1(Cc2ccc(-c3ccccc3)cc2)CCCN(C(=O)c2nonc2N)C1 (centres undefined) | -30.8
Cc1ccccc1NC(=O)CN1CCC2(CC1)N=C(c1cccc(Cl)c1)C(=O)N2 | -8.6
CCOc1cc(CNC(=O)c2nc(N3CCOCC3)c3ccccc3n2)ccc1OC | -20.1
CC(C)N(C)[C@@H]1c2ccccc2[C@H]2CN(C(=O)c3cnccn3)C[C@H]21 | -4.9
